From PubChem BioAssay (NCATS)
Inconclusive results are not listed. A call without a number means that no potency is given here. Activity calls are given as the source filed them. The call rests on the fitted dose curve; in most records, active means well fitted inhibition curve with a large enough effect; inconclusive means small, poorly fitted or top-dose-only effect; inactive means no such curve, though single readings can be large or run the other way.

Assays:
[1] = tested on: Zika virus NS2B-NS3 protease (unlinked complex); assay: Primary screen GU Rhodamine qHTS for Zika virus inhibitors: Unlinked NS2B-NS3 protease assay (AID 1347159); further: nearly all actives have a fitted effect of over 60% in size
Summary of the method: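 Percent inhibition came from the 15-min rise in Rhodamine110 fluorescence (1.5 microM substrate, ~15% conversion), normalized to no-inhibitor and no-enzyme wells and Hill-fitted. Unlinked protease, 25 nM, pH 8.0 Tris buffer; compounds up to 114 microM, 15-min preincubation.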

[2] = tested on: Zika virus NS2B-NS3 protease (linked construct); assay: Primary screen NINDS Rhodamine qHTS for Zika virus inhibitors (AID 1347160); further: nearly all actives have a fitted effect of over 55% in size
Summary of the method: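 Rhodamine110-peptide cleavage (1.5 µM substrate) by 25 nM linked NS2B-NS3 enzyme at pH 8.0 (Tris, Tween 20), after 15 min RT preincubation with compounds; 15-min fluorescence change normalized to controls and Hill-fitted.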

SMILES | Potency [1] | Potency [2] | activity change, negative = inhibition [1] | activity change, negative = inhibition [2]
Cc1ccc(S(=O)(=O)N2CCC[C@H]2c2ccc(F)cc2)cc1 | inactive | inactive |  | 
CCC(C)(OC(C)=O)C(=O)O[C@H]1[C@H](OC(C)=O)[C@]2(CO)[C@H](O)[C@H](O)[C@]3(C)C(=CCC4[C@@]5(C)CC[C@H](O[C@@H]6O[C@H](C(=O)O)[C@@H](O)[C@H](O[C@@H]7OC[C@H](O)[C@H](O[C@@H]8OC[C@H](O)[C@H](O)[C@H]8O)[C@H]7O)[C@H]6O[C@@H]6O[C@H](CO)[C@@H](O)[C@H](O)[C@H]6O)C(C)(C)C5CC[C@]43C)[C@@H]2CC1(C)C (some centres not stated) |  |  | -1.56% [at 19.1 µM] (inactive) | -4.88% [at 10.7 µM] (inactive)
C=C1C(=O)O[C@@H]2[C@H]1CC(=O)[C@H](C)[C@@](O)(C(=O)/C=C/C)[C@H]2OC(=O)C(C)CC (some centres not stated) | inactive | inactive |  | 
COc1ccccc1S(=O)(=O)Nc1ccc2c(c1)CN(C)C(=O)N2 | inactive | inactive |  | 
CC(=O)OC(C)(C)/C=C/C(=O)[C@](C)(O)[C@H]1C(O)C[C@@]2(C)[C@@H]3CC=C4[C@@H](C=C(O[C@@H]5O[C@H](CO)[C@@H](O)[C@H](O)[C@H]5O)C(=O)C4(C)C)[C@]3(C)C(=O)C[C@]12C (some centres not stated) | inactive | inactive |  | 
O=C(NCCCc1ccccc1)C1CCC(CNS(=O)(=O)c2cccc3nsnc23)CC1 (configuration not stated) | inactive | inactive |  | 
CCCn1ncc(CN2CCCC(C(=O)c3cccc(OC(C)C)c3)C2)c1C (configuration not stated) | inactive | inactive |  | 
C=CC(C)(O)CC/C=C(/C)COC(=O)C(C)C1CCC(C)(C=C)O1 (configuration not stated) | inactive | inactive |  | 
C=C1CC2OC(=O)C(COC)C2C(OC(=O)/C(C)=C\C)CC2(C)OC1=CC2=O (configuration not stated) | inactive | inactive |  | 
CO[C@H]1C[C@@H]2CC[C@@H](C)[C@@](O)(O2)C(=O)C(=O)N2CCCC[C@H]2C(=O)O[C@H]([C@@H](C)C[C@@H]2CC[C@@H](O)[C@H](OC)C2)CC(=O)[C@H](C)/C=C(\C)[C@@H](O)[C@@H](OC)C(=O)[C@H](C)C[C@H](C)/C=C/C=C/C=C/1C | inactive | inactive |  | 
O=c1[nH]cnc2c([C@@H]3N[C@H](CO)[C@@H](O)[C@H]3O)c[nH]c12 | inactive | inactive |  | 
COC(=O)C1=CO[C@@H](O[C@@H]2O[C@H](CO)[C@@H](O)[C@H](O)[C@H]2O)[C@H]2[C@@H]1C=C[C@]21C=C([C@H](C)OC(=O)/C=C/c2ccc(O)cc2)C(=O)O1 | inactive | inactive |  | 
CCOC(=O)c1csc(Nc2ccc(Cl)cc2)n1 | inactive | inactive |  | 
CN(C)C(CCOc1cccc2ccccc12)c1ccccc1 (configuration not stated) | inactive | inactive |  | 
NC(=O)c1cnc(N[C@@H]2CCCC[C@H]2N)nc1Nc1cccc(-n2nccn2)c1 | inactive | inactive |  | 
CNC(=O)c1cc(Oc2ccc(NC(=O)c3cccc(C(F)(F)F)c3)cc2)ccn1 | inactive | inactive |  | 
C=C(C(=O)OC)[C@@H]1CC=C2C=CC(=O)[C@H](C)[C@@]2(C)C1 | inactive | inactive |  | 
C1=C/COCc2cc(ccc2OCCN2CCCC2)Nc2nccc(n2)-c2cccc(c2)COC/1 | inactive | inactive |  | 
COc1cc(-c2nc(N[C@H](CO)Cc3ccccc3)ccc2C(=O)NCCOc2ccccc2)cc(OC)c1OC | inactive | inactive |  | 
CC(C)NC(=O)COc1cccc(-c2nc(Nc3ccc4[nH]ncc4c3)c3ccccc3n2)c1 | inactive | inactive |  | 
CCCN1CCC=C(c2cc(-c3ccc(C)cc3)no2)C1 | inactive | inactive |  | 

SMILES | Potency [1] | Potency [2] | activity change, negative = inhibition [1] | activity change, negative = inhibition [2]
COc1ccccc1C(=O)Nc1cccc(NC(=O)c2cccc(C)c2)c1 | inactive | inactive |  | 
COc1cc(CCc2cc(NC(=O)c3ccc(N4CC(C)NC(C)C4)cc3)n[nH]2)cc(OC)c1 (configuration not stated) | inactive | inactive |  | 
FC(F)(F)c1ccc(/C=C/c2nc(COc3ccc(CCCCn4ccnn4)cc3)co2)cc1 | inactive | inactive |  | 
Cc1ccc(C2(C(=O)N3CCC(n4nc(-c5ccccc5)oc4=O)CC3)CC2)cc1 | inactive | inactive |  | 
CC(C)C[C@@H]1NC(=O)[C@@H]2C[C@@]34C[C@@H]5[C@@]6(C)CCCC(C)(C)C6CC[C@@]5(C)N(c5ccccc53)[C@H]4N2C1=O (some centres not stated) | inactive | inactive |  | 
C=C1CC[C@@H](O)[C@]2(C)CC[C@H]3C(=C)C(=O)O[C@@H]3[C@@H]12 | inactive | inactive |  | 
C[C@@H]1C[C@H]2O[C@@]3(O[C@@H]2C(C)(C)O)C(O)[C@@]2(C)C4CCC5C(C)(C)[C@@H](O[C@H]6OC[C@H](O)[C@@H](O)[C@@H]6O)CC[C@@]56C[C@@]46CC[C@]2(C)C13 (some centres not stated) | inactive | inactive |  | 
NS(=O)(=O)c1ccc(NC(=O)Nc2ccc(F)cc2)cc1 | inactive | inactive |  | 
C#CCCCn1cc(-c2cccc3c2N[C@H](C)CC(=O)N3)cn1 | inactive | inactive |  | 
C=C1C(=O)O[C@@H]2C[C@H](C)[C@@H]3CC(=O)C(C)=C3C[C@H]12 | inactive | inactive |  | 
Clc1ncoc1-c1c[nH]c2ccccc12 | inactive | inactive |  | 
COc1cc(/C=C2\CCCN([C@@H](C)c3ccc(F)cc3)C2=O)ccc1-n1cnc(C)c1 | inactive | inactive |  | 
O=[N+]([O-])c1ccc(Oc2ccc3c(c2)CCC(c2ccccc2)O3)nc1 (configuration not stated) | inactive | inactive |  | 
COCCCNC(=O)c1ccc(Cn2c(=O)c3ccccc3n(Cc3ccc(C(C)C)cc3)c2=O)cc1 | inactive | inactive |  | 
CNC(=O)COC(=O)N1CCC(CCc2ccc(Cl)cc2)CC1 | inactive | inactive |  | 
O=c1nc(-c2ccccn2)sc2ccccc12 | inactive | inactive |  | 
CCC(C)CNCC(=O)N1CCc2sccc2C1COc1cccc(C)c1 (configuration not stated) | inactive | inactive |  | 
CC(=O)Nc1cccc(Nc2ncnc(N3CCC(OCc4ccc(OC(F)(F)F)cc4)CC3)n2)c1C | inactive | inactive |  | 
CNC(=O)[C@@H](c1ccccc1)N1CCc2cc(OC)c(OC)cc2[C@@H]1CCc1ccc(C(F)(F)F)cc1 | inactive | inactive |  | 
CC(C)(C)c1ccc(C(=O)Nc2cn3cc(-n4ccnc4)ccc3n2)cc1 | inactive | inactive |  | 
